Compounds with a hit are over-represented: about 3.3% of the library has one in this group of screens.
SARS PLpro yeast: SARS-CoV PLP inhibition in yeast | S. cerevisiae expressing SARS-CoV PLpro, growth rescue | Potency, µM (highest dose often 32.9 µM), actives largely listed as activators | hit rate 0.19% among 330,000; calls by dose curve; further: nearly all actives have a fitted effect of over 55% in size
TbPYK inhibitor: T. brucei pyruvate kinase inhibition. Q57TT1. TbPYK enzyme, Kinase-Glo Plus ATP luminescence, 45 min. Potency, µM (highest dose often 76.8 µM), most hits filed as inhibitors. hit rate 0.12% among 410,000; further: nearly all actives have a fitted effect of over 50% in size
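ADP (130 uM final) triggers the TbPYK reaction after compound addition; incubation is 45 min at room temperature. Kinase-Glo Plus is then added and luminescence imaged. Normalized data are fitted to concentration-effect curves.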
Sm TGR block: S. mansoni TGR enzyme inhibition; Q962Y6; purified TGR, DTNB reduction, TNB absorbance 405 nm; Potency, µM (titrated, usually from 114 µM), actives largely listed as inhibitors; hit rate 3% among 360,000; AID 485364; further: nearly all actives have a fitted effect of over 60% in size
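First, TGR (20 nM dispensed) and NADPH were mixed with compound. Second, a 15 min room-temperature incubation followed. Third, further NADPH and then DTNB were added to start the reaction. Finally, TNB absorbance was monitored kinetically.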
LmPK inhibitor: blocks Leishmania mexicana pyruvate kinase activity; Potency, µM (highest dose often 57.5 µM), usual class: inhibitors; Q27686; hit rate 0.37% among 290,000; AID 1721; purified LmPK, Kinase-Glo ATP luminescence, 1 h
Target sequence (Q27686 whole entry, looked up): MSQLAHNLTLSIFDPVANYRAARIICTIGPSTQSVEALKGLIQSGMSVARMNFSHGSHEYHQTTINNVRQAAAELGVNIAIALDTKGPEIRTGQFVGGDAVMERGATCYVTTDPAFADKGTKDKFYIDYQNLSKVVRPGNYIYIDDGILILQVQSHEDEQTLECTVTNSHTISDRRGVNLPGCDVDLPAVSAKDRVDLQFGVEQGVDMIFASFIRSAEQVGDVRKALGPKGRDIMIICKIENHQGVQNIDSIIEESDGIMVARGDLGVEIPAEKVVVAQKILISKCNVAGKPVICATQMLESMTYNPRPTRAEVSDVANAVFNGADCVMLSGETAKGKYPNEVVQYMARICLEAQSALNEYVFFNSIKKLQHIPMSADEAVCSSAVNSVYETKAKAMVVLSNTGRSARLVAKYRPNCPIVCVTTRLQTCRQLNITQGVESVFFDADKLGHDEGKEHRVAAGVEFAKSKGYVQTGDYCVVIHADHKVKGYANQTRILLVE
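qHTS format; LmPK 0.1 nM; substrates PEP 0.5 mM and ADP 0.1 mM. One-hour room-temperature incubation, then coupled luciferase luminescence; 0.5 nM enzyme wells mark activation.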
NS1 inh: inhibitors of influenza NS1 protein function | AID 2326 | hit rate 0.4% among 270,000 | Potency, µM (series often up to 46.1 µM); calls by dose curve; further: actives are rising curves; nearly all actives have a fitted effect of over 50% in size
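A cell-based growth assay was used: compounds that relieve NS1-induced slow growth of budding yeast raise OD600. Assay medium was yeast nitrogen base with ammonium sulphate and -URA supplement, pH 6.0, with 2% galactose.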
RE007 growth inh: less growth of the S. pombe RE007 Vpr strain; hit rate 0.21% among 360,000; AID 651644; Potency, µM (series often up to 92.2 µM), usual class: inhibitors; S. pombe RE007 Vpr strain, BacTiter-Glo ATP luminescence, 24 h; active means well fitted falling curve with a large enough effect; inconclusive means small, poorly fitted or top-dose-only effect; inactive means no such curve, though single readings can be large or run the other way; further: nearly all actives have a fitted effect of over 50% in size
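Fission yeast strain RE007, carrying one chromosomally integrated HIV-1 vpr copy, was seeded at OD 0.01 in PMG+AL medium with 23 nL pinned compound. After 24 h at 30 °C and 99% humidity, viability was read by BacTiter-Glo luminescence.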
Numbers stand for hits; - = inactive; ? = inconclusive; . = no result shown; [ ] = remark or other dose. Unless noted, the call rests on the fitted dose curve; in most records, active means well fitted curve in the direction sought with a large enough effect; inconclusive means small, poorly fitted or top-dose-only effect, or another doubt; inactive means no such curve, though single readings can be large; an effect the other way counts as inactive or inconclusive.

SMILES | SARS PLpro yeast | TbPYK inhibitor | Sm TGR block | LmPK inhibitor | NS1 inh | RE007 growth inh
Clc1ccc(Nc2nnc(Cc3ccncc3)c3ccccc23)cc1 | . | - | . | . | . | .
Cc1cccc(-c2nc(CS(=O)CC(=O)N3CCc4ccccc4C3)c(C)o2)c1 (stereo not drawn) | - | - | ? | - | - | -
CC(CCc1ccco1)NC(=O)Cn1ncc2c1-c1ccccc1OC2 (stereo not drawn) | - | - | 50µM | - | - | -
O=C(CCc1ccccc1)N(Cc1cccnc1)c1nc2c(F)cc(F)cc2s1 | . | -[15.4 µM] | - | . | . | .
CC(=O)c1ccc(Sc2nnnn2-c2ccccc2)c([N+](=O)[O-])c1 | - | - | 35µM | - | - | -
CCCCn1cnc2c(SC)ncnc21 | . | . | . | . | - | .
Cc1ccc(C(=O)Nc2ncc(C)s2)o1 | - | - | - | 13µM | - | -
Cc1ccc(/C=C/C(=O)Nc2ncc(C)s2)o1 | - | ? | 25µM | - | - | -
CCOC(=O)N1CCN(c2nc3c(C)cccn3c(=O)c2C=O)CC1 | - | - | 39.8µM | - | - | -
Cc1ccc(C2=CC(c3ccccc3)n3ncnc3N2)cc1 (stereo not drawn) | . | - | . | . | . | -
O=C(NCCc1ccc(Cl)cc1)C(=O)NCC(c1ccco1)S(=O)(=O)c1ccccc1 (stereo not drawn) | . | - | ? | . | . | .
O=C(NCCc1ccccc1)c1ccc2c(=O)[nH]c3c(C(=O)NCC4CCCO4)sc(=S)n3c2c1 (stereo not drawn) | - | - | - | - | - | -
C=C[C@@H]1CN2CC[C@@H]1C[C@H]2[C@H](O)c1ccnc2ccc(OC)cc12 | . | . | . | . | - | .
COc1ccc(OC)c(N2C(=O)NC(=O)/C(=C/c3ccc([N+](=O)[O-])s3)C2=O)c1 | - | ? | 4µM | ? | . | -
COc1cccc2c1C(=O)c1c(O)c3c(c(O)c1C2=O)C[C@](O)(/C(C)=N\O)C[C@@H]3O[C@H]1C[C@H](N)[C@@H](O)[C@H](C)O1 | . | . | . | . | - | .
Cc1nn(C(=O)c2ccc(Cl)cc2)c(C)c1S(=O)(=O)N1CCCCCC1 | . | - | - | . | . | .
O=C1C(C=Nc2ccccc2)=C(O)c2ccccc21 | - | - | - | 3.5µM | - | -
O=C(NC(c1ccccc1)c1cc(Cl)c2cccnc2c1O)c1cccnc1 (stereo not drawn) | 1.78µM | . | - | - | - | .
COc1ccc(CC(=O)n2[nH]c(=O)ccc2=O)cc1OC | - | 7.1µM | 0.56µM | - | - | -
Cc1cc(C)cc(N2C(=O)CC(Sc3ncn[nH]3)C2=O)c1 (stereo not drawn) | - | - | 0.5µM | - | - | -
CCS(=O)(=O)c1oc(-c2ccc(F)cc2)nc1S(=O)(=O)c1ccc(Br)cc1 | . | - | 0.63µM | . | . | .
COc1cc(CC(C)N)c(OC)cc1Br (stereo not drawn) | . | - | . | . | . | .
COc1ccc2c(Sc3ccc(Cl)cc3)c(C(=O)N3CCCCC3)[nH]c2c1 | . | - | - | . | . | .
COCCCNC(=S)Nc1ccc2nc(N3CCOCC3)cc(C)c2c1 | - | - | ? | - | - | -
COc1ccc(Cl)cc1NC(=O)c1c(NCc2ccc(C)o2)sc2c1CCCC2 | . | ? | 28µM | . | . | .
SMILES | SARS PLpro yeast | TbPYK inhibitor | Sm TGR block | LmPK inhibitor | NS1 inh | RE007 growth inh
CC1=NN(c2ccccc2)C(=O)C1c1ccccc1 (stereo not drawn) | 14µM | - | - | - | - | -
O=C(c1cccc(F)c1)n1nnc2ccccc21 | - | - | 35.5µM | - | - | -
CCN(Cc1ccccc1)Cc1c(O)ccc2c(=O)c(-c3ccccc3OC)c(C(F)(F)F)oc12 | . | - | - | . | . | .
COc1ccc(OCC(=O)N(C)Cc2ccccc2)cc1 | - | - | - | - | - | -
CCOC(=O)c1c(C)oc2c1cc(NS(=O)(=O)c1ccc(C(=O)O)cc1)c1ccccc12 | - | - | 28µM | - | - | -
Cc1ccc(C(C)C)c(OCC(=O)NCC2(N(C)C)CCCCC2)c1 | . | - | - | . | . | .
CCOC(=O)C1CCN(C(=O)C2CCN(c3nnc(C)c4c(C)n(-c5ccccc5)nc34)CC2)CC1 | . | - | - | . | . | .
Cc1ccnc(NC(=O)CCc2c[nH]c3ccccc23)c1 | - | - | - | - | - | -
CCCOc1ccc(N2C(=O)CC(N3CCCC(C(=O)N4CCCC4)C3)C2=O)cc1 (stereo not drawn) | - | - | 35µM | - | - | 18µM
Cc1cccc(N2C(=O)C(Cl)=C(N3CCOCC3)C2=O)c1 | - | - | 39.8µM | - | - | -
CCc1ccc2c(c1)C(NC(C)=O)C(=O)N2CCN1CCOCC1 (stereo not drawn) | - | - | 89µM | - | - | -
CC(=O)COC(=O)C1CCN(S(=O)(=O)c2cc([N+](=O)[O-])ccc2Cl)CC1 | - | - | 7.9µM | - | - | -
Cc1ccc(CNC(=O)c2oc3ccc(S(=O)(=O)N4CCC(C)CC4)cc3c2C)cc1 | . | - | - | . | . | .
O=C(CNC(=O)c1ccc(Br)cc1)c1ccc(Br)cc1 | - | - | - | - | - | -
COc1ccc(CNc2nc(-c3ccco3)nn2C(=O)c2ccccc2C)cc1 | . | - | - | . | . | .
CCCOCc1cc(CN2CCN(c3ccccc3OC)CC2)c(O)c2ncccc12 | . | - | 39.8µM | . | . | .
O=C1S/C(=C/c2ccc(N3CCOCC3)o2)C(=O)N1Cc1ccc(F)cc1 | - | ? | 1µM | - | - | -
COc1cc(N=C(N)N=C(N)N)c2ncccc2c1 | . | . | . | . | - | .
O=C(CN(Cc1ccco1)S(=O)(=O)c1cccs1)Nc1ccccc1C(F)(F)F | - | - | 20µM | - | - | -
CCNC(=O)CC1C(=O)N(c2ccccc2)C(=O)N1Cc1ccc(F)cc1 (stereo not drawn) | . | - | - | . | . | .
O=C(/C=C/c1ccc(Br)o1)OCc1nc2ccsc2c(=O)[nH]1 | - | - | 45µM | . | . | -
CCN(CC)CCNC(=O)CCCCn1c(=S)[nH]c2c([nH]c3ccc(OC)cc32)c1=O | - | ? | - | 2.82µM | - | -
CC(C)Oc1ccc(C2c3c(oc4ccccc4c3=O)C(=O)N2CCCN2CCOCC2)cc1 (stereo not drawn) | - | - | 39.8µM | - | - | -
O=C(CSc1nnnn1-c1ccccc1)NC(=O)NCc1ccco1 | - | - | - | - | - | -
CCOc1ccccc1-n1nnnc1SCC(=O)NC(=O)Cc1ccccc1 | - | - | 20µM | . | . | -
SMILES | SARS PLpro yeast | TbPYK inhibitor | Sm TGR block | LmPK inhibitor | NS1 inh | RE007 growth inh
Cc1ccc(-n2cnc3cc(NCc4cccs4)ccc32)cc1 | - | - | - | - | - | 22.4µM
C=C1C[C@@H]2[C@H]3CCC4=CC(=O)C=C[C@]4(C)[C@@]3(F)[C@@H](O)C[C@]2(C)[C@]1(O)C(=O)COC(C)=O | . | - | . | . | . | .
Oc1cccc(/C=N/Nc2cc(N3CCOCC3)nc(N3CCOCC3)n2)c1 | - | - | - | - | - | .
c1cncc(CNc2ncnc3ccc(-c4ccco4)cc23)c1 | - | . | 8.9µM | . | . | .
O=C1c2oc3ccccc3c(=O)c2C(c2cccnc2)N1CCCN1CCOCC1 (stereo not drawn) | - | - | 44.7µM | - | - | -
Cc1cccn2c(=O)c(C=O)c(Sc3ncccn3)nc12 | - | - | 22.4µM | - | . | -
O=C1CC(N2CCSCC2)C(=O)N1c1ccc(Br)cc1 (stereo not drawn) | - | - | ? | - | - | ?

Screens as filed in PubChem BioAssay.
